Assay results reported in PubChem BioAssay (NCI).
About 83,000 compounds went through this panel and 20% of them were active in at least one assay; those are over-represented in the sample as a whole.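 Values shown are percent growth following 48 h exposure of cells in 96-well plates to a single concentration of compound; below 10 was considered active.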 Active and inactive are the calls of the source.

Experiments:
Experiment in all cases: NCI-60 one-dose screen, 48 h (100 = growth as untreated, 0 = no growth, -100 = all killed)
Conditions in all cases: 10 µM unless noted
HCT-15 colon = system: HCT-15 colon
HT29 colon = system: HT29 colon
SNB-75 CNS = system: SNB-75 CNS
SNB-19 CNS = system: SNB-19 CNS
U251 CNS = system: U251 CNS
PC-3 prostate = system: PC-3 prostate
SK-MEL-5 melanoma = system: SK-MEL-5 melanoma
UACC-62 melanoma = system: UACC-62 melanoma
LOX IMVI melanoma = system: LOX IMVI melanoma
SK-MEL-28 melanoma = system: SK-MEL-28 melanoma

Measured: growth

C=CCn1cc(C=C2C(=O)N(C)C(=O)N(C)C2=O)c2ccccc21
inactive: HCT-15 colon 106% | HT29 colon 104% | SNB-75 CNS 78.7% | SNB-19 CNS 96.2% | U251 CNS 98.2% | PC-3 prostate 89.4% | SK-MEL-5 melanoma 94.9% | UACC-62 melanoma 93.8% | LOX IMVI melanoma 94.8% | SK-MEL-28 melanoma 97.9%

COC(=O)[C@@H](C)C[C@H](Cc1ccccc1)NC(=O)c1nc([C@@H](C[C@H](C(C)C)N(C)C(=O)[C@@H](NC(=O)[C@H]2CCCCN2C)C(C)C)OC(C)=O)sc1C
active: HT29 colon 4.71% | SK-MEL-5 melanoma -39.2%
inactive: HCT-15 colon 12.9% | SNB-75 CNS 12.7% | SNB-19 CNS 24.3% | U251 CNS 14.6% | PC-3 prostate 28.9% | UACC-62 melanoma 30.2% | LOX IMVI melanoma 12.4% | SK-MEL-28 melanoma 66.1%

COc1ccc(/C=C\c2cc(OC)c(OC)c(OC)c2)cc1OCC(=O)Nc1nc2ccc(C(F)(F)F)cc2s1
inactive: HCT-15 colon 15.2% | HT29 colon 92.6% | SNB-19 CNS 33.7% | U251 CNS 18% | PC-3 prostate 31.5% | SK-MEL-5 melanoma 16.8% | UACC-62 melanoma 32.1% | SK-MEL-28 melanoma 32.9%
active: SNB-75 CNS -6.34% | LOX IMVI melanoma 9.35%

COc1ccc(Nc2ccc([N+](=O)[O-])cc2[N+](=O)[O-])cc1CN(CCCl)CCCl
inactive: HCT-15 colon 27.7% | HT29 colon 13.2% | SNB-75 CNS 33.7% | SNB-19 CNS 22.3% | U251 CNS 29.6% | PC-3 prostate 46.8% | SK-MEL-5 melanoma 57.2% | UACC-62 melanoma 12.1% | SK-MEL-28 melanoma 73.6%
active: LOX IMVI melanoma 3.66%

[Au+].[N-]=C=O.c1ccc(CN2[CH-]N(Cc3ccccc3)C(c3ccccc3)=C2c2ccccc2)cc1
inactive: HCT-15 colon 51.9% | HT29 colon 88.4% | SNB-75 CNS 79.2% | SNB-19 CNS 58.7% | U251 CNS 47.8% | PC-3 prostate 84.1% | SK-MEL-5 melanoma 96.9% | UACC-62 melanoma 78% | LOX IMVI melanoma 94.7% | SK-MEL-28 melanoma 92.8%

COc1cc(/C=C\c2cc(OC)c(OC)c(OC)c2)cc(NS(=O)(=O)c2cccc(Cl)c2)c1OC
active: SK-MEL-5 melanoma -29.4%
inactive: HCT-15 colon 10.9% | HT29 colon 15.3% | SNB-75 CNS 64.5% | SNB-19 CNS 41.2% | U251 CNS 11.1% | PC-3 prostate 35.1% | UACC-62 melanoma 36.1% | LOX IMVI melanoma 20% | SK-MEL-28 melanoma 64%

COC(=O)[C@@H](C)C[C@H](Cc1ccc2ccccc2c1)NC(=O)c1csc([C@@H](C[C@H](C(C)C)N(C)C(=O)[C@@H](NC(=O)[C@H]2CCCCN2C)C(C)C)OC(C)=O)n1
inactive: HCT-15 colon 70.3% | SNB-75 CNS 42.8% | SNB-19 CNS 51.8% | U251 CNS 22.1% | PC-3 prostate 47.3% | UACC-62 melanoma 49.3% | LOX IMVI melanoma 28.3% | SK-MEL-28 melanoma 68.6%
active: HT29 colon 1.71% | SK-MEL-5 melanoma -21%

COC(=O)[C@@]1(C)CC[C@]2(C)CC[C@]3(C)C4=CC(=O)c5c(cc(O)c(O)c5C)[C@]4(C)CC[C@@]3(C)[C@@H]2C1
active: SK-MEL-5 melanoma 7.93%
inactive: HCT-15 colon 36.9% | HT29 colon 90.2% | SNB-75 CNS 112% | SNB-19 CNS 60.5% | U251 CNS 42% | PC-3 prostate 33.8% | UACC-62 melanoma 28.3% | LOX IMVI melanoma 50.7% | SK-MEL-28 melanoma 91.3%

CC(=O)OCc1cc[c]([Hg][Cl])o1
active: HCT-15 colon 5.8% | U251 CNS 7.54% | LOX IMVI melanoma -50.5%
inactive: HT29 colon 46% | SNB-75 CNS 42.7% | SNB-19 CNS 45.2% | PC-3 prostate 43.8% | SK-MEL-5 melanoma 42.6% | UACC-62 melanoma 47.8% | SK-MEL-28 melanoma 12.3%

O=C1Nc2ccccc2C2c3cccn3-c3ccccc3CN12 (stereo not given)
inactive: HCT-15 colon 38% | HT29 colon 11.3% | SNB-75 CNS 21.1% | SNB-19 CNS 73.4% | U251 CNS 14.7% | PC-3 prostate 48.6% | SK-MEL-5 melanoma 43.1% | UACC-62 melanoma 35% | LOX IMVI melanoma 63% | SK-MEL-28 melanoma 66.6%

CC(=O)O[C@H]1CC[C@H]2[C@@H]3CC=C4c5nc(-c6ccccc6)sc5CC[C@]4(C)[C@H]3CC[C@]12C
active: HCT-15 colon 9.12% | HT29 colon -31.5%
inactive: SNB-75 CNS 91.4% | SNB-19 CNS 67.4% | U251 CNS 47.5% | PC-3 prostate 72.3% | SK-MEL-5 melanoma 59.9% | UACC-62 melanoma 50.7% | LOX IMVI melanoma 29.8% | SK-MEL-28 melanoma 90.4%

COC(=O)CCc1c[nH]c2ccc(N(CCCl)CCCl)cc12
inactive: HCT-15 colon 64.9% | HT29 colon 59.3% | SNB-75 CNS 49% | SNB-19 CNS 54% | U251 CNS 40.1% | PC-3 prostate 65.3% | SK-MEL-5 melanoma 52% | UACC-62 melanoma 49.3% | LOX IMVI melanoma 29.7% | SK-MEL-28 melanoma 91.1%

CCOC(=S)S[C@H]1C[C@@H]2[C@H](CC[C@]3(C)C(=O)CC[C@@H]23)[C@@]2(C)CCC(=O)C=C12
inactive: HCT-15 colon 101% | HT29 colon 111% | SNB-75 CNS 93.1% | SNB-19 CNS 99.5% | U251 CNS 102% | PC-3 prostate 106% | SK-MEL-5 melanoma 103% | UACC-62 melanoma 94.3% | LOX IMVI melanoma 97.9% | SK-MEL-28 melanoma 104%

CSc1nc(Cl)cc(N2CC2)n1
inactive: HCT-15 colon 100% | HT29 colon 112% | SNB-75 CNS 110% | SNB-19 CNS 108% | U251 CNS 110% | PC-3 prostate 92.5% | SK-MEL-5 melanoma 105% | UACC-62 melanoma 97.9% | LOX IMVI melanoma 111% | SK-MEL-28 melanoma 121%

COC(=O)[C@H](Cc1ccccc1)NC(=O)c1csc([C@@H](C[C@H](C(C)C)N(C)C(=O)[C@@H](NC(=O)[C@H]2CCCCN2C)C2CC2)OC(C)=O)n1
active: HT29 colon 5.33% | U251 CNS -5.23% | SK-MEL-5 melanoma -1.17%
inactive: HCT-15 colon 13.1% | SNB-75 CNS 34.3% | SNB-19 CNS 69.6% | PC-3 prostate 11.3% | UACC-62 melanoma 36.3% | LOX IMVI melanoma 14.7% | SK-MEL-28 melanoma 44.7%

COC(=O)CC[C@H](Cc1ccccc1)NC(=O)c1csc([C@@H](C[C@H](C(C)C)N(C)C(=O)[C@@H](NC(=O)[C@H]2CCCCN2C)C(C)C)OC(C)=O)n1
inactive: HCT-15 colon 57.6% | SNB-75 CNS 34.3% | SNB-19 CNS 44.2% | U251 CNS 12.5% | PC-3 prostate 39.8% | UACC-62 melanoma 34.4% | LOX IMVI melanoma 29.3% | SK-MEL-28 melanoma 77.3%
active: HT29 colon 5.29% | SK-MEL-5 melanoma -13.4%

CC(C)=CCC[C@H](C(=O)O)[C@@H]1CC[C@]2(C)C3=C(CC[C@@]12C)[C@@]1(C)CC[C@H](O)C(C)(C)[C@@H]1CC3
inactive: HCT-15 colon 97.7% | HT29 colon 91% | SNB-75 CNS 90.1% | SNB-19 CNS 97.1% | U251 CNS 94.5% | PC-3 prostate 84.8% | SK-MEL-5 melanoma 103% | UACC-62 melanoma 96.1% | LOX IMVI melanoma 102% | SK-MEL-28 melanoma 103%

COC(=O)[C@@H](C)C[C@H](Cc1ccccc1)NC(=O)c1csc([C@@H](C[C@H](C(C)C)N(C)C(=O)[C@@H](NC(=O)[C@H]2CCCCN2C)C2CC2)OC(C)=O)n1
active: HT29 colon -12.4% | SK-MEL-5 melanoma -50.1% | LOX IMVI melanoma 8.42%
inactive: HCT-15 colon 12.3% | SNB-75 CNS 32.3% | SNB-19 CNS 38% | U251 CNS 13.6% | PC-3 prostate 27.2% | UACC-62 melanoma 60% | SK-MEL-28 melanoma 60.3%

CC(C)(N)Cc1ccccc1
inactive: HCT-15 colon 105% | HT29 colon 97.2% | SNB-75 CNS 103% | SNB-19 CNS 108% | U251 CNS 105% | PC-3 prostate 88.9% | SK-MEL-5 melanoma 116% | UACC-62 melanoma 107% | LOX IMVI melanoma 103% | SK-MEL-28 melanoma 116%

O=C(Nc1ccc([N+](=O)[O-])cc1)C(Cl)(Cl)Cl
inactive: HCT-15 colon 80.8% | HT29 colon 101% | SNB-75 CNS 96.6% | SNB-19 CNS 94.7% | U251 CNS 93.9% | PC-3 prostate 95.1% | SK-MEL-5 melanoma 99.4% | UACC-62 melanoma 84.9% | LOX IMVI melanoma 63.3% | SK-MEL-28 melanoma 103%

Nc1nc([Se])c2ncn(C3OC(CO)C(O)C3O)c2n1 (stereo not given)
inactive: HCT-15 colon 85.6% | HT29 colon 55.2% | SNB-75 CNS 96.7% | SNB-19 CNS 98% | U251 CNS 94.6% | PC-3 prostate 93.4% | SK-MEL-5 melanoma 92.2% | UACC-62 melanoma 68.5% | LOX IMVI melanoma 10.1% | SK-MEL-28 melanoma 98.9%

CCCC(=O)O[C@@H]1C[C@H]2C[C@@H](O[C@@H]3O[C@@H](C)[C@@H](O)[C@@H](O)[C@H]3OC)C[C@@H](C[C@@H](C)/C=C/C=C\C[C@@H]3O[C@@H](C[C@@H]3C)[C@@H](O)C[C@H]3C[C@@]1(O)C(=O)O3)O2
inactive: HCT-15 colon 54.3% | HT29 colon 60% | SNB-75 CNS 55.4% | SNB-19 CNS 52.4% | U251 CNS 35.6% | PC-3 prostate 33% | SK-MEL-5 melanoma 19.5% | UACC-62 melanoma 62.5% | LOX IMVI melanoma 62.5% | SK-MEL-28 melanoma 71.5%

O=C(CCCCCNC1=CC(=O)c2ccccc2C1=O)NCCC[Te]c1ccccc1
active: HCT-15 colon -20.1% | HT29 colon -47.5% | SNB-75 CNS -26% | SNB-19 CNS 5.42% | U251 CNS -8.56% | PC-3 prostate -0.995% | SK-MEL-5 melanoma -92.9% | UACC-62 melanoma -27.7% | LOX IMVI melanoma -22.1% | SK-MEL-28 melanoma -42%

CCCCCCCOC(C(=O)OCCN(CC)CC)(c1ccccc1)c1ccccc1
inactive: HCT-15 colon 49.9% | HT29 colon 31.4% | SNB-75 CNS 86.1% | SNB-19 CNS 94% | U251 CNS 77.8% | PC-3 prostate 61.2% | SK-MEL-5 melanoma 78.2% | UACC-62 melanoma 103% | LOX IMVI melanoma 92.2% | SK-MEL-28 melanoma 96%

ClCCN(CCCl)Cc1ccc(Nc2ccnc3cc(Cl)ccc23)cc1
inactive: HCT-15 colon 48.2% | HT29 colon 10.2% | SNB-75 CNS 45.1% | SNB-19 CNS 60.8% | U251 CNS 22.4% | PC-3 prostate 47.3% | SK-MEL-5 melanoma 54.2% | UACC-62 melanoma 26.8% | LOX IMVI melanoma 20.1% | SK-MEL-28 melanoma 67.1%

COC(=O)[C@@H](C)C[C@H](Cc1ccccc1)NC(=O)c1csc([C@@H](C[C@H](C(C)C)N(C)C(=O)[C@H](C)NC(=O)[C@H]2CCCCN2C)OC(C)=O)n1
active: HT29 colon 9.42%
inactive: HCT-15 colon 45.4% | SNB-75 CNS 18.1% | SNB-19 CNS 27.7% | U251 CNS 10.8% | PC-3 prostate 19.6% | SK-MEL-5 melanoma 19.3% | UACC-62 melanoma 28.4% | LOX IMVI melanoma 39.8% | SK-MEL-28 melanoma 58.1%
